The values that follow come from PubChem BioAssay (EPA / NIEHS).

Structures are written as SMILES. The source made the active and inactive calls. Rule for the calls: active = hit-call score of the fitted dose curve at least 0.9, where 1 is the maximum; inactive = score below 0.9.

As a reminder, the AC50 is the concentration at which the activity in the assay is half-maximal.

Read-out in experiment [1]: Transforming growth factor beta 1 (TGFb1), TGFB1 (gene 7040)
As to the kind of experiment: BSK_KF3CT_TGFb1: BioMAP Diversity Plus: KF3CT Assay for Transforming growth factor beta 1 (TGFb1) Biomarker Activity (AID 2283072). The conditions noted are these: primary human keratinocytes with fibroblasts; actives raise or lower the signal. In a few lines: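 Human keratinocyte/foreskin fibroblast co-culture; TGF-b1 measured by ELISA 24 h after dosing, fitted bidirectionally versus DMSO. Cytotoxicity checked in parallel cultures by total protein (SRB staining, 560 nm).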

Read-out in experiment [2]: Matrix Metallopeptidase 9 (MMP9), MMP9 (gene 4318)
As to the kind of experiment: BSK_KF3CT_MMP9: BioMAP Diversity Plus: KF3CT Assay for Matrix Metallopeptidase 9 (MMP9) Biomarker Activity (AID 2283074).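 For AC50: MMP9 protein level quantified by ELISA in the co-culture.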 The conditions noted are these: primary human keratinocytes with fibroblasts; actives raise or lower the signal. The method, boiled down: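 Human keratinocyte and foreskin fibroblast co-culture exposed to chemicals for 24 h; MMP9 biomarker measured by ELISA, bidirectional fitting relative to DMSO; cytotoxicity tracked by SRB total protein staining in parallel cultures.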

Read-out in experiment [3]: CD40, CD40 (gene 958)
As to the kind of experiment: BSK_LPS_CD40: BioMAP Diversity Plus: LPS Assay for CD40 Biomarker Activity (AID 2283076). The conditions noted are these: primary human HUVEC with PBMC; actives raise or lower the signal. The method, boiled down: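 ELISA readout of CD40 in HUVEC/PBMC co-culture (BSK_LPS system), 24 h post-dosing; bidirectional curve fit, DMSO baseline; parallel SRB total-protein staining for cytotoxicity.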

Read-out in experiment [4]: E-selectin (Homo sapiens) (UniProt P16581)
As to the kind of experiment: BSK_LPS_Eselectin: BioMAP Diversity Plus: LPS Assay for Eselectin Biomarker Activity (AID 2283077). The conditions noted are these: primary human HUVEC with PBMC; actives raise or lower the signal. The method, boiled down:
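ELISA readout of E-selectin, 24 h post-dose, HUVEC + PBMC co-culture (LPS system). Gain or loss of signal vs DMSO baseline, bidirectional fit.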

Experiment [5] can be described thus: BSK_LPS_SRB: Viability Assessment in the BioMAP Diversity Plus: LPS Assay (AID 2283079).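 Note: total protein by sulforhodamine B absorbance as a cytotoxicity measure; measured one day after compound addition; fitted in both directions against DMSO so loss or gain of signal counts.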 The conditions noted are these: primary human HUVEC with PBMC. In a few lines:
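HUVEC + PBMC co-culture, LPS-stimulated; compound 24 h. 10% TCA fix, 0.1% SRB stain, A560. Bidirectional fit vs DMSO.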

Read-out in experiment [6]: Interleukin-1 alpha (IL1a), IL1A (gene 3552)
As to the kind of experiment: BSK_LPS_IL1a: BioMAP Diversity Plus: LPS Assay for Interleukin-1 alpha (IL1a) Biomarker Activity (AID 2283080). The conditions noted are these: primary human HUVEC with PBMC; actives raise or lower the signal. In a few lines: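 HUVEC/PBMC co-culture, LPS system; 24 h after dosing; IL-1a by ELISA; gain or loss of signal fitted bidirectionally vs DMSO baseline.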

Read-out in experiment [7]: Monocyte Chemoattractant Protein-1 (MCP1), CCL2 (gene 6347)
As to the kind of experiment: BSK_LPS_MCP1: BioMAP Diversity Plus: LPS Assay for Monocyte Chemoattractant Protein-1 (MCP1) Biomarker Activity (AID 2283081). The conditions noted are these: primary human HUVEC with PBMC; actives raise or lower the signal. The method, boiled down: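 ELISA read-out of MCP-1 after 24 h chemical dosing of a human umbilical vein endothelial cell/peripheral blood mononuclear cell co-culture stimulated with LPS. Gain or loss of signal fitted relative to DMSO controls.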

Experiment [8] in a line: BSK_LPS_PGE2: BioMAP Diversity Plus: LPS Assay for Prostaglandin E2 (PGE2) Biomarker Activity (AID 2283082). The conditions noted are these: primary human HUVEC with PBMC; actives raise or lower the signal. The method, boiled down: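 HUVEC plus human PBMC co-culture stimulated with LPS; secreted PGE2 quantified by ELISA 24 h after chemical dosing. Activity fitted bidirectionally against DMSO baseline; parallel SRB staining (0.1% SRB after 10% TCA fixation, 560 nm) flags overt cytotoxicity.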

Read-out in experiment [9]: Macrophage colony-stimulating factor (MCSF), CSF1 (gene 1435)
As to the kind of experiment: BSK_LPS_MCSF: BioMAP Diversity Plus: LPS Assay for Macrophage colony-stimulating factor (MCSF) Biomarker Activity (AID 2283083). The conditions noted are these: primary human HUVEC with PBMC; actives raise or lower the signal. In a few lines:
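HUVEC + PBMC co-culture (human primary), 24 h post-dose; M-CSF by ELISA; gain/loss of signal fitted bidirectionally vs DMSO baseline.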

Read-out in experiment [10]: Tissue Factor, F3 (gene 2152)
As to the kind of experiment: BSK_LPS_TissueFactor: BioMAP Diversity Plus: LPS Assay for Tissue Factor Biomarker Activity (AID 2283084). The conditions noted are these: primary human HUVEC with PBMC; actives raise or lower the signal. In a few lines: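 HUVEC/PBMC co-culture, LPS-activated; CD142 ELISA read 24 h post-dose; bidirectional curve fit vs DMSO negative control.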

Read-out in experiment [11]: Vascular cell adhesion molecule 1 (VCAM1), VCAM1 (gene 7412)
As to the kind of experiment: BSK_LPS_VCAM1: BioMAP Diversity Plus: LPS Assay for Vascular cell adhesion molecule 1 (VCAM1) Biomarker Activity (AID 2283086). The conditions noted are these: primary human HUVEC with PBMC; actives raise or lower the signal. The method, boiled down: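 Human umbilical vein endothelial cells co-cultured with PBMC and stimulated with LPS; VCAM-1 measured by ELISA 24 h after dosing. Bidirectional curve fitting against DMSO baseline; cytotoxicity tracked in parallel by SRB total-protein staining.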

Read-out in the next experiment: CD38, CD38 (gene 952)
As to the kind of experiment: BSK_SAg_CD38: BioMAP Diversity Plus: SAg Assay for CD38 Biomarker Activity (AID 2283087). The conditions noted are these: primary human HUVEC with PBMC; actives raise or lower the signal. In a few lines: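 Human HUVEC plus PBMC co-culture stimulated with superantigen; CD38 measured by ELISA 24 h after chemical dosing. Fluorescence read-out, bidirectional fit against DMSO; cytotoxicity tracked in parallel by SRB and Alamar Blue.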

Read-out in experiment [12]: CD40, CD40 (gene 958)
As to the kind of experiment: BSK_SAg_CD40: BioMAP Diversity Plus: SAg Assay for CD40 Biomarker Activity (AID 2283088). The conditions noted are these: primary human HUVEC with PBMC; actives raise or lower the signal. In a few lines: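 HUVEC/PBMC co-culture, 24 h post-dose; CD40 by ELISA, fluorescence intensity; bidirectional fit vs DMSO negative control.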

Read-out in the next experiment: CD69, CD69 (gene 969)
As to the kind of experiment: BSK_SAg_CD69: BioMAP Diversity Plus: SAg Assay for CD69 Biomarker Activity (AID 2283089).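 For AC50: cell surface CD69 protein quantified by ELISA with fluorescence detection.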 The conditions noted are these: primary human HUVEC with PBMC; actives raise or lower the signal. In a few lines: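 ELISA, fluorescence read-out: CD69 on human umbilical vein endothelial cell + PBMC co-culture, 24 h post-dosing. Gain or loss of signal fitted bidirectionally against DMSO baseline.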

Read-out in experiment [13]: Monocyte Chemoattractant Protein-1 (MCP1), CCL2 (gene 6347)
As to the kind of experiment: BSK_SAg_MCP1: BioMAP Diversity Plus: SAg Assay for Monocyte Chemoattractant Protein-1 (MCP1) Biomarker Activity (AID 2283090). The conditions noted are these: primary human HUVEC with PBMC; actives raise or lower the signal. The method, boiled down:
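MCP-1 levels in the endothelial–PBMC SAg co-culture were quantified by ELISA at 24 h post-dosing; both increases and decreases versus DMSO scored. Cytotoxicity monitored by SRB total protein in parallel cultures.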

Read-out in experiment [14]: E-selectin (Homo sapiens) (UniProt P16581)
As to the kind of experiment: BSK_SAg_Eselectin: BioMAP Diversity Plus: SAg Assay for Eselectin Biomarker Activity (AID 2283091). The conditions noted are these: primary human HUVEC with PBMC; actives raise or lower the signal. In a few lines: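 E-selectin ELISA readout at 24 h post-dosing in human umbilical vein endothelial cell/PBMC co-culture; gain or loss of signal fitted relative to DMSO baseline.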

Read-out in experiment [15]: Tumor necrosis factor (Homo sapiens) (UniProt P01375)
As to the kind of experiment: BSK_LPS_TNFa: BioMAP Diversity Plus: LPS Assay for Tumour Necrosis Factor alpha (TNFa) Biomarker Activity (AID 2283085). The conditions noted are these: primary human HUVEC with PBMC; actives raise or lower the signal. The method, boiled down: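 Human umbilical vein endothelial cells co-cultured with PBMC and stimulated with LPS. TNFa was measured by ELISA 24 h after chemical dosing, fitted bidirectionally relative to DMSO.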

Read-out in experiment [16]: urokinase plasminogen activator (uPA), PLAU (gene 5328)
As to the kind of experiment: BSK_KF3CT_uPA: BioMAP Diversity Plus: KF3CT Assay for urokinase plasminogen activator (uPA) Biomarker Activity (AID 2283075). The conditions noted are these: primary human keratinocytes with fibroblasts; actives raise or lower the signal. The method, boiled down: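 Primary human keratinocyte/foreskin fibroblast co-culture exposed to chemical; uPA measured by ELISA at 24 h. Bidirectional fit versus DMSO, with parallel SRB total-protein staining for cytotoxicity.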

E-selectin (Homo sapiens), sequence (P16581 whole entry, looked up): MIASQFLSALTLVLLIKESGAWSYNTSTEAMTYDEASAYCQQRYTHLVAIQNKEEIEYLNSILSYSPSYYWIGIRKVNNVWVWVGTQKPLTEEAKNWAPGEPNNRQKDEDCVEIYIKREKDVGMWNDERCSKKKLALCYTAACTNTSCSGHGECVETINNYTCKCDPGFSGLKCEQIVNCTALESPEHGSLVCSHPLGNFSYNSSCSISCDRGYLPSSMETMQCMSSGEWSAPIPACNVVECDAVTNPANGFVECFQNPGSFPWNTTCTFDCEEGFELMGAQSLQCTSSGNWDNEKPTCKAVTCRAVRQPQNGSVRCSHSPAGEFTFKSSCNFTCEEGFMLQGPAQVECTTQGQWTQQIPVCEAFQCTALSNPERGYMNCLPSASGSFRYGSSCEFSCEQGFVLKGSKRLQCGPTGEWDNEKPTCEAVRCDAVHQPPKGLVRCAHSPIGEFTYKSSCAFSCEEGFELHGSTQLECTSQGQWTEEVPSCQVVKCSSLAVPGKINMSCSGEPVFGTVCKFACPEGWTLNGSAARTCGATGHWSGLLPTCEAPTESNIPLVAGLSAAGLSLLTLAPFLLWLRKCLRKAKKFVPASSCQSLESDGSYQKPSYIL
Tumor necrosis factor (Homo sapiens), sequence (P01375 whole entry, looked up): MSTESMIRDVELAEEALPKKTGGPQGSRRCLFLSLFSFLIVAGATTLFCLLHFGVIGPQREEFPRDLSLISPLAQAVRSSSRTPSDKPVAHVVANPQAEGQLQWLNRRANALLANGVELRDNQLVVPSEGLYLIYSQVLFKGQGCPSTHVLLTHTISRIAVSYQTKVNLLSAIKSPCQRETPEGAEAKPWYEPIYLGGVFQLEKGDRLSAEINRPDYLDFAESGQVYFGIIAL

For `CCOC(=O)C(C)Oc1ccc(Oc2cnc3cc(Cl)ccc3n2)cc1` (stereo not given), the outcome in [1] is “inactive”; in experiment [2], “inactive”; with CD40, CD40 (gene 958) [3], “inactive”; in experiment [4], “inactive”; in [5], “inactive”; in experiment [6], “inactive”. The outcome in [7] was “inactive”; in experiment [9] it was “inactive”; in [10] it was “inactive”; in [11], “inactive”; with CD38, CD38 (gene 952), “inactive”; with CD40, CD40 (gene 958) [12], “inactive”. Besides, the outcome with CD69, CD69 (gene 969) was “inactive”; in experiment [13], “inactive”; in [14] it was “inactive”. Besides, the AC50 in [8] was 13.1 µM (active).

Consider `CCCCC(CC)COC(=O)c1ccccc1C(=O)O` (stereo not given), for which the outcome in [1] was “inactive”; in experiment [2] it was “inactive”; in the experiment with CD40, CD40 (gene 958) [3], “inactive”; in [4] it was “inactive”; in experiment [5] it was “inactive”; in experiment [6], “inactive”. In addition, the outcome in [7] was “inactive”; in experiment [8], “inactive”; in experiment [9] it was “inactive”; in [10], “inactive”; with CD38, CD38 (gene 952), “inactive”; with CD40, CD40 (gene 958) [12], “inactive”. In addition, the outcome with CD69, CD69 (gene 969) was “inactive”; in experiment [13], “inactive”; in [14] it was “inactive”. Besides, the AC50 was 21.8 µM (active) in experiment [15] and 22.9 µM (active) in experiment [11].

Consider `COC(=O)c1c(Cl)nn(C)c1S(=O)(=O)NC(=O)Nc1nc(OC)cc(OC)n1`, for which the outcome was “inactive” in [1]; “inactive” in [2]; “inactive” in experiment [16]; “inactive” in the experiment with CD40, CD40 (gene 958) [3]; “inactive” in experiment [4]; “inactive” in experiment [5]. In addition, the result in experiment [6], in experiment [7], in experiment [8], in experiment [9], in experiment [10] and in experiment [11] was inactive. Besides, the outcome with CD38, CD38 (gene 952) is “inactive”; with CD40, CD40 (gene 958) [12], “inactive”; with CD69, CD69 (gene 969), “inactive”; in experiment [13] it was “inactive”; in [14], “inactive”.

Turning to `CC(C)CCCCCCc1ccc(O)cc1`, the AC50 was 5.58 µM (active) in [1]; 9.76 µM (active) in experiment [2]; 9.28 µM (active) in the experiment with CD40, CD40 (gene 958) [3]; 12.1 µM (active) in experiment [4]; 13.8 µM (active) in experiment [5]; 6.77 µM (active) in experiment [6]. In addition, the AC50 was 6.36 µM (active) in [8]; 9.04 µM (active) in experiment [9]; 12.3 µM (active) in experiment [10]; 10 µM (active) in experiment [11]; 8.61 µM (active) in the experiment with CD38, CD38 (gene 952); 8.59 µM (active) with CD40, CD40 (gene 958) [12]. Further, the concentration at half-maximal activity (AC50) was 10.7 µM (active) in the experiment with CD69, CD69 (gene 969); 6.52 µM (active) in experiment [13]; 9.34 µM (active) in [14].
